Only some compounds are listed: those with a hit (about 2.2% of all), similar ones and a draw of the others.
MEKK3 PB1 HTS – raises or lowers MEK5 binding to the human MEKK3 PB1 domain; Q99759; bead-based flow cytometry, Alexa488-MEK5 binding to MEKK3; actives lie on both sides; 0 = blocked by unlabeled MEK5, 100 = vehicle; binding response (% of control), % at 10 µM; 290,000 tested, 1.4% active;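 active = binding response more than 3 SD above or below the average of its plate-row segment, actives on both sides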;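 note: Alexa488 bead fluorescence after subtracting the streptavidin-only scavenger bead signal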
Target sequence (Q99759 whole entry, looked up, the tested form may be a part): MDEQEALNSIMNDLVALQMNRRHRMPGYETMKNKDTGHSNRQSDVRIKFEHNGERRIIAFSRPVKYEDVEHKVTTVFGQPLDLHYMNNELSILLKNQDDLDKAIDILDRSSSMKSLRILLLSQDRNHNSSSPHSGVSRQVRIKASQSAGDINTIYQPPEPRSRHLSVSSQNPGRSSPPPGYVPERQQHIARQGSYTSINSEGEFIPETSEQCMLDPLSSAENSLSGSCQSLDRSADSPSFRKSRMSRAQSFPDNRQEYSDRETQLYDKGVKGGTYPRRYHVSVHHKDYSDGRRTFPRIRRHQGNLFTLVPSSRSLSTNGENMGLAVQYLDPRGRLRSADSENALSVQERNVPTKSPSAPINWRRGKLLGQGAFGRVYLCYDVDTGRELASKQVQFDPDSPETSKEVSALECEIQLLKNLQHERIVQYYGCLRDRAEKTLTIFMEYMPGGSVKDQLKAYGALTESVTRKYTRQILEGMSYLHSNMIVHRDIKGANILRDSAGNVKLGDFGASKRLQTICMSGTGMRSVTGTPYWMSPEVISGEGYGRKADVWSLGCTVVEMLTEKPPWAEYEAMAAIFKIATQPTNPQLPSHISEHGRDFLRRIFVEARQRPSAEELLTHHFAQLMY
VLA-4 inh – inhibition in a human VLA-4 binding assay; P13612; VLA-4 expressing cells, ligand binding flow cytometry; inhibition, % (about 7 µM as worked out from the volumes in the protocol); 330,000 tested, 0.2% active; in the data active = inhibition above about 50%
MEKK2mut PB1 HTS – signal of MEK5 binding to mutant human MEKK2 PB1 domain; AID 1530; percent response, % at 10 µM; 290,000 tested, 0.35% active; bead flow cytometry, Alexa488-MEK5 binding to MEKK2 mutant; in the data active = percent response above about 24%, passing the limit was not always enough
MEKK2 WT-MEK5 – raises or lowers MEK5 binding to wildtype human MEKK2 PB1 domain. binding response (% of control), % at 10 µM. Q9Y2U5. bead flow cytometry, Alexa488-MEK5 binding to MEKK2 WT; actives lie on both sides. 290,000 tested, 1.1% active; in the data active = binding response below about 67% or above about 130%
MEKK2wt confirm – raises or lowers MEK5 binding to wildtype human MEKK2, retest. shares compounds with MEKK3 PB1 HTS. bead flow cytometry, Alexa488-MEK5 binding to MEKK2 WT; actives lie on both sides. binding response (% of control), % at 10 µM. 5,900 tested, 2.4% active; in the data active = binding response below about 16% or above about 210%; inactive = in between
MEKK2mut-MEK5 – signal of MEK5 binding to mutant human MEKK2, retest. shares compounds with MEKK3 PB1 HTS. bead flow cytometry, Alexa488-MEK5 binding to MEKK2 mutant. percent response, % at 10 µM. 5,900 tested, 2% active. AID 1893; in the data active = percent response mostly above about 71%, no sharp cut-off; inactive = mostly below about 38%;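 note: higher means compound restores mutant binding toward wildtype level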
MEKK3 confirm – MEKK3-MEK5 PB1 inhibition, single concentration confirmation | bead flow cytometry, Alexa488-MEK5 binding to MEKK3; active compounds read low | 5,900 tested, 1.8% active | binding response (% of control), % at 10 µM | shares compounds with MEKK3 PB1 HTS;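 active = binding response below 72% of control, or above a set upper limit, though filed actives all read lower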;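 note: 100% = DMSO only wells and 0% = binding blocked by excess unlabeled MEK5; lower values mean stronger disruption of MEK5 binding to MEKK3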
* marks the source's active call; other numbers are inactive results; nt = no result given; [ ] = remark or other dose.

SMILES	MEKK3 PB1 HTS	VLA-4 inh	MEKK2mut PB1 HTS	MEKK2 WT-MEK5	MEKK2wt confirm	MEKK2mut-MEK5	MEKK3 confirm
CCN(CC1CCCN(CCc2cccc(F)c2)C1)C(=O)c1cc2ccccc2o1 (centres undefined)	102.0	9.2	10.0	107.0	nt	nt	nt
CC(C)Cn1c(CN2CCN(C(=O)c3ccco3)CC2)nc2c1c(=O)n(C)c(=O)n2C	141.0*	13.4	3.0	125.0	101.0	1.0	103.0
CC1CC(C)CN(CC(O)COc2ccc3c(c2)CCC3)C1 (centres undefined)	152.0*	2.9	1.0	110.0	97.0	-3.0	98.0
N#Cc1ccccc1NC(=O)c1ccccc1OCC(=O)Nc1ccc2c(c1)oc1ccccc12	78.0*[inhibitor]	-0.8	-11.0	88.0	91.0	-33.0	96.0
C(#Cc1ccccc1)C[N+]1(CC#Cc2ccccc2)CCCC1	97.0	7.8	-1.0	96.0	nt	nt	nt
C[C@H]1C=CC(=O)O[C@H]1c1ccccc1	122.0*	5.6	10.0	120.0	105.0	5.0	98.0
CCN(C[C@H]1N[C@@](C)(C(=O)OC)[C@H]2C(=O)N(C)C(=O)[C@@H]12)C(=O)Nc1ccc(OC)cc1	nt	33.0	nt	nt	nt	nt	nt
O=C(O)CCS(=O)(=O)Cc1ccccc1F	2.0*[inhibitor]	6.5	-46.0	2.0*[inhibitor]	108.0	5.0	105.0
Cc1nc(NC(=S)NC(=O)COc2ccc(Cl)cc2)ccc1Br	139.0*	11.6	-1.0	104.0	101.0	4.0	102.0
O=C(O)COCC(=O)Nc1ccc(OCCc2ccccc2)cc1	101.0	-13.6	4.0	99.0	nt	nt	nt
CC1CCC2C(=O)N(c3ccccc3OC(=O)c3ccccc3F)C(=O)C2C1 (centres undefined)	143.0*	-7.0	6.0	127.0	95.0	-5.0	101.0
Cc1cc(C)c2cc3c(ccn3C3OC[C@H](O)[C@H](O)[C@H]3O)cc2n1 (some centres undefined)	102.0	-4.5	12.0	6.0*[inhibitor]	109.0	12.0	104.0
CCN(CC)CCCNC(=O)c1cc2c(Cl)nc3ccccc3c2s1	105.0	0.1	54.0*	152.0*	130.0	15.0	108.0
COc1ccccc1C(=O)NC(CCSC)C(=O)NCC(c1cccs1)N1CCOCC1 (centres undefined)	nt	-0.6	nt	nt	nt	nt	nt
O=C(CCS(=O)(=O)c1cccs1)Nc1ccc(C(=O)NC2CCCC2)cc1	98.0	5.1	-4.0	97.0	nt	nt	nt
CN1CCc2c(sc3nc(SCC(N)=O)n(-c4ccc(Cl)cc4)c(=O)c23)C1	94.0	0.5	2.0	98.0	nt	nt	nt
CC(C)CNC(=O)NC(=O)COC(=O)c1cccc(NS(=O)(=O)c2ccc(F)c(F)c2)c1	134.0*	-4.6	1.0	109.0	104.0	7.0	101.0
CCN(CC(=O)Nc1ccc(Br)cc1)C(=O)Cc1cccc(F)c1	96.0	7.3	0.0	97.0	nt	nt	nt
CCCN1C(=O)c2cccc3c(N4CCCCC4)ccc(c23)C1=O	87.0	-281.6	-4.0	60.0*[inhibitor]	97.0	0.0	102.0
CCN(CC)CCCN(C(=O)c1ccc(OC)cc1)c1nc(-c2ccc(OC)cc2)cs1	95.0	2.7	20.0	165.0*	153.0	30.0	108.0
COc1ccc(C(=O)N/N=C(\C)c2ccc(NC(=O)Cc3ccccc3)cc2)c(OC)c1	102.0	12.5	6.0	106.0	nt	nt	nt
Cn1c(C(=O)N2CCN(C(=O)c3ccco3)CC2)cc2c(=O)n3ccccc3nc21	138.0*	-4.6	6.0	129.0	96.0	-5.0	97.0
N#CC1=C(SCC(=O)Nc2ccc(C(=O)O)cc2)NC(=O)CC1c1ccco1 (centres undefined)	102.0	-1.4	-2.0	98.0	nt	nt	nt
O=C(CCCc1nc(-c2ccccc2Cl)no1)NCc1cccnc1	123.0*	-5.6	9.0	117.0	100.0	0.0	100.0
COc1cc(NC(=O)C(C)Oc2ccccc2)cc(OC)c1 (centres undefined)	0.0*[inhibitor]	-4.5	-27.0	0.0*[inhibitor]	104.0	6.0	107.0
SMILES	MEKK3 PB1 HTS	VLA-4 inh	MEKK2mut PB1 HTS	MEKK2 WT-MEK5	MEKK2wt confirm	MEKK2mut-MEK5	MEKK3 confirm
CN(C)C(=O)CSc1nnc(NC(=O)CCc2ccccc2)s1	96.0	3.7	-4.0	95.0	nt	nt	nt
CCn1c(O)c(/C=C/C=C/C=Nc2ccccc2)sc1=S	87.0	-175.6	-1.0	59.0*[inhibitor]	84.0	-7.0	93.0
CCc1ccc(-c2nc(CN3CCC(C(=O)N4CCN(c5ccccc5)CC4)CC3)c(C)o2)cc1	108.0	10.7	7.0	152.0*	116.0	8.0	105.0
Cc1nnc(SC(C)C(=O)Nc2ccc(Cl)cc2Cl)[nH]c1=O (centres undefined)	nt	3.3	nt	nt	nt	nt	nt
COc1ccc(-c2csc(NC(=O)CN3C(=O)CCC3=O)n2)cc1	92.0	33.1	1.0	102.0	nt	nt	nt
COc1ccccc1C(CCNCc1ccc(N(C)C)cc1)c1ccc(OC(C)C)cc1 (centres undefined)	117.0	1.9	61.0*	229.0*	160.0	30.0	107.0
COc1ccc(Cl)cc1NC(=O)CSc1nnc(Cc2ccc(C)cc2)c(=O)[nH]1	nt	-15.7	nt	nt	nt	nt	nt
Oc1ccc(Nc2nc(N3CCCC3)c3ccccc3n2)cc1	107.0	2.5	21.0	153.0*	197.0	93.0*	109.0
Cc1cc(=O)n2nc(N3CCC(C(=O)NCc4ccc(Cl)cc4)CC3)sc2n1	105.0	-8.9	3.0	103.0	nt	nt	nt
CN(Cc1ccccc1)C(=O)CN1C(=O)NC(C)(c2ccc(Cl)cc2)C1=O (centres undefined)	101.0	10.6	-1.0	99.0	nt	nt	nt
Cc1ccc(CNC(=O)CN(C2CCCCC2)S(C)(=O)=O)cc1	67.0*[inhibitor]	20.5	5.0	55.0*[inhibitor]	102.0	-3.0	102.0
CC(=O)N1c2c(cc(Br)cc2S(=O)(=O)N2CCN(c3ccccc3F)CC2)CC1C (centres undefined)	98.0	3.0	-1.0	98.0	nt	nt	nt
CCOP(=O)(c1ccccc1)C(O)c1ccc(F)cc1 (centres undefined)	144.0*	12.3	0.0	107.0	61.0	-16.0	86.0
CN1CCN(C2=Cc3ccc(Cl)cc3Sc3ccc(F)cc32)CC1	114.0	42.4	27.0*	150.0*	169.0	42.0	109.0
Cc1cc(Cl)c2cc3ccccc3cc2n1	103.0	24.5	4.0	102.0	nt	nt	nt
CCN(CC)S(=O)(=O)c1cc(C)c(C)cc1Br	61.0*[inhibitor]	1.9	-4.0	71.0*[inhibitor]	103.0	3.0	103.0
CCSc1nc2sc3c(c2c(=O)[nH]1)CCCC3	96.0	2.1	3.0	94.0	nt	nt	nt
O=C(Oc1ccccc1N1C(=O)C2CCCCC2C1=O)c1ccccc1 (centres undefined)	nt	11.8	nt	nt	nt	nt	nt
CN(Cc1ccccc1)C(=O)N1CCOCC1	98.0	2.5	-4.0	97.0	nt	nt	nt
Cn1c(=O)c2c(ncn2CC(=O)OCC(=O)Nc2cc(Cl)ccc2Cl)n(C)c1=O	139.0*	20.9	-1.0	100.0	107.0	5.0	101.0

Screens as filed in PubChem BioAssay.
